# This is one part of a sample in which hits are shown more often than they occur.
# Pf Dd2 growth = qHTS Primary assay for Inhibitors of Plasmodium falciparum Dd2 growth in vitro; AID 1347417, 2020; Potency, µM (series often up to 28.9 µM), usual class: inhibitors; P. falciparum Dd2 growth, SYBR Green, 72 h; hit rate 4.3% among 120,000; active = well fitted inhibition curve with a large enough effect; also: nearly all actives have a fitted effect of over 65% in size
#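 Infected erythrocytes (Dd2, 0.3% parasitemia, 2.5% hematocrit final) are added to compound in RPMI-1640/Albumax II medium, grown 72 h at 37C in low oxygen, then lysed with saponin/Triton-X containing SYBR Green and read by fluorescence.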
# Hits are given with their value; i = inactive; [ ] = another dose, or the depositor's remark.
SMILES,Pf Dd2 growth
COc1cncc([C@@H](NC(=O)c2cccc(-n3cccn3)c2)C2CC(O)C2)c1 (stereo not given in full),i
Cc1cn2nc(C(=O)Nc3ccc(C)c(F)c3)cc2c(N(C)Cc2ccccc2)n1,10µM
CC(C)C1=NOC2(CCN(C(=O)c3ccccn3)C2)C1 (stereo not given),i
O=[S+]1([O-])NC2(CCCN(Cc3cccc(C(F)(F)F)c3)C2)COc2ccccc21 (stereo not given),i
CNC(=O)[C@@H]1CN(C(=O)c2ccncc2)C[C@H]1CO,i
Cc1nc(-c2c3n(c(=O)n(CC(=O)c4ccc(Cl)cc4)c2=O)CCCC3)no1,i
Cc1ccc(Nc2nc3nonc3nc2Nc2cccc(C(F)(F)F)c2)cc1Cl,1.1µM
Cc1cc2nc(-c3cc(NC(=O)c4cc5ccccc5o4)ccc3Cl)oc2cc1C,i
O=C(CCC[C@@H]1[C@H]2CCCN3CCC[C@@H](CN1C(=O)c1cccnc1)[C@@H]23)N1CCCC1,i
CCOc1ccc(NS(=O)(=O)c2cc(Br)cc3c2N(C(=O)C2CC2)CC3)cc1,i
COCCC(=O)NC[C@@H]1C=C(C)[C@H](CC(=O)N(C)Cc2cccnc2)C[C@H]1C(C)C,i
COc1cc(C(=O)Nc2ccc3c(c2)N(C2CCCC2)C(=O)c2ccccc2S3)cc(OC)c1OC,8.9µM
Cc1ccccc1-c1nc2cnccn2c1NCCC(=O)N1CCCCC1,i
Cn1c(=O)c2c(nc(SCC(=O)Nc3ccccc3)n2Cc2ccccc2F)n(C)c1=O,i
COC[C@@H]1CN(S(=O)(=O)c2ccccc2)C[C@H]1c1nc(C)no1,i
O=C(CC(c1cccc2c1OCO2)c1c[nH]c2ccccc12)NCc1ccccc1 (stereo not given),i
O=C(CCn1ccn2nc3c(c2c1=O)CCCC3)N1CCN(c2ccc(Cl)cc2)CC1,i
Cc1cc(C)c2c(C)c(C(=O)N3CCC(c4nc5ccccc5s4)CC3)oc2c1,8.91µM
CCc1ccc(N2CC(c3noc(-c4ccc(OC)nc4OC)n3)CC2=O)cc1 (stereo not given),i
CC(C)NC(=O)N[C@H]1CCN2C(=O)c3ccccc3NC(=O)[C@@H]2C1,i
CC(C)CCNC(=O)c1ccc2c(c1)N(C)C(=O)c1ccccc1S2,i
CC(=O)N1CCC(C2CCN(Cc3cc(F)c(F)cc3F)C2)CC1 (stereo not given),i
CCOC(=O)c1c(C)oc2nc(C)nc(NCc3ccc(OC)cc3OC)c12,i
CCOC(=O)C1CCCN(S(=O)(=O)c2cc3c4c(c2)CC(=O)N4CCC3)C1 (stereo not given),i
O=C(Nc1ccc(Cl)cc1Cl)c1cccn2cncc12,13µM
SMILES,Pf Dd2 growth
Cc1ccc(NC(=O)Cn2c(SCc3cccc(F)c3)nc3ccncc32)c(C)c1,i
Cc1cn2nc(C(=O)NCc3ccc(C(C)C)cc3)cc2c(=O)[nH]1,i
Cn1cccc1C(=O)NCC(=O)N1CCCCCNC(=O)CC1c1ccccc1 (stereo not given),i
O=C(Cn1cccc1-c1nc(-c2ccc3c(c2)OCO3)no1)Nc1ccccc1,2.8µM
COCCn1ncc(N2CCC(NC(=O)c3ccccc3OC)CC2)cc1=O,i
O=S(=O)(c1cccnc1)N1CCC(N2CC(OCC3CC3)C23CCOCC3)CC1 (stereo not given),i
COc1ccc(CN2CCNc3cnc(Nc4cccnc4)cc3C2)cc1O,i
Cc1ncoc1C(=O)N[C@@H]1CN(Cc2ccccc2)C[C@H]1CN(C)C,i
CN1C(=O)c2ccccc2Sc2ccc(NC(=O)N3CCN(c4ccc(F)cc4)CC3)cc21,7.9µM
Cc1cccc(OC[C@H]2C[C@@H](NCc3ccc(C)o3)[C@H](O)[C@@H]2O)n1,i
Cc1ccc(CNC(=O)c2nnn(Cc3ccc(F)cc3)c2N)cc1,3.2µM
COc1cccc(NC(=O)Nc2cc(-c3cn4cccnc4n3)ccc2OC)c1,i
COc1cccc(Nc2nc(-c3ccccc3)c3cc(C)ccc3n2)c1,10µM
CCOc1ccccc1N1CCN(C(=O)c2ccc3c(c2)N(C)C2CCCCN2C3=O)CC1 (stereo not given),5.01µM
CN1CCCC2(CCN(C(=O)c3sccc3S(N)(=O)=O)C2)C1=O (stereo not given),i
CS(=O)(=O)N(C1CCNCC1)C1CCOCC1,i
CN1C(=O)c2cccn2CC1CNC(=O)c1n[nH]c(=O)c2ccccc12 (stereo not given),i
O=Cc1ccc(N2CCN(C(=O)c3ccc4c(c3)OCO4)CC2=O)cc1,i
COc1ccccc1N1CCN(c2csc3ccccc3c2=O)CC1,i
CCCN1CCC(N2CCCC(Cc3ccccc3)(C(=O)OCC)C2)CC1 (stereo not given),5µM
COc1ccccc1N1CCN(C(=O)Cn2cnc3sc(C)c(S(=O)(=O)N4CCC(C)CC4)c3c2=O)CC1,i
CCNC(=O)N1CCOc2ccc(CN3CCc4ccccc4C3)cc2C1,i
COc1cccc(CN2CCNC(=O)C2CC(=O)N2CCNC(=O)C2)c1OC (stereo not given),i
O=C(c1ccc(F)c(F)c1)N1CCC(n2cc(-c3nc(-c4ccccc4)no3)nn2)CC1,i
CN(C)Cc1nnc(C2CC(NC(=O)C3(C#N)CCOCC3)C2)n1C (stereo not given),i
SMILES,Pf Dd2 growth
CN(Cc1ccccc1)C(=O)CCNc1c(-c2cccc(F)c2)nc2cnccn12,i
COc1ccc(Nc2ncc(-c3ccccc3OC)c3c2OCC3)cc1,i
COc1ccc(-c2nc3c(c(=O)[nH]2)CCN(C(=O)c2cc(Cl)ccc2OC)C3)cc1,10µM
COc1ccc(S(=O)(=O)N2CCc3c(C(=O)NCc4cccc(F)c4)cccc32)cc1,i
CCc1ccc(-n2nc(C)c3c(C(=O)N4CCN(c5ccccc5)CC4)cc(C)nc32)cc1,i
Cc1cccc(NC(=O)CSc2nc(-c3ccccc3Cl)nc3c2Cc2c(CO)cnc(C)c2O3)c1C,i
Cc1csc(NC(=O)c2nc3c(o2)CCN(Cc2c(C)noc2C)CC3)n1,i
O=C(N[C@H]1CCN2C(=O)N(c3ccc(F)c(Cl)c3)C(=O)[C@@H]2C1)c1cccs1,i
CC(C)NC(=O)N[C@H]1CCN2C(=O)c3cc(-c4ccsc4)ccc3NC(=O)[C@@H]2C1,13µM
Cc1ncc2c(c1CNC(=O)c1cc(F)cc(Cl)c1)CCNC2,i
CCOc1cccc(CNC(=O)[C@H]2CCC[C@H]2NC(=O)c2ccc(OC)nc2)c1,i
Cc1onc(C(=O)NCC(=O)N2CCCCCNC(=O)CC2c2ccccc2)c1Cn1cccn1 (stereo not given),i
Cc1ccc(C2Cn3cnc(C(=O)N4CCC(C(=O)NCc5cc(F)ccc5F)CC4)c3CO2)cc1 (stereo not given),i
CCCOc1ccc(C2C(=O)N(C3CCCCC3)CC(=O)N2C2CCCCC2)cc1OC (stereo not given),i
CCNC(=O)C1CCN(c2nnc(C)c3c(C)n(-c4ccc(OC)cc4)nc23)CC1,8.91µM
CCn1ncc(N2CCCC(CC(=O)NC3CCN(Cc4ccccc4)CC3)C2)cc1=O (stereo not given),i
CN(C)C[C@@H]1CN(c2ccncn2)C[C@H]1NC(=O)COc1ccc(Cl)cc1,7.9µM
